Results reported in PubChem BioAssay (NCATS).
Records with an inconclusive call do not appear. The source made the active and inactive calls. The call rests on the fitted dose curve; in most records, active means well fitted curve in the direction sought with a large enough effect; inconclusive means small, poorly fitted or top-dose-only effect, or another doubt; inactive means no such curve, though single readings can be large; an effect the other way counts as inactive or inconclusive. *1 amine or outer side, *2 acyl side, *3 side chain or, on linkers, in order; H or OH if unused. Where a SMILES comes first, the peptide text is derived from it. [ ]: non-standard residue; d: D form. The star is where a group is joined. ξ: configuration not given here. X9 = CCC(C)(N*)C(=O)C1CC[C@@H](C(=O)N[C@@H](Cc2ccccc2)C(=O)NCC(=O)O)N1; X8 = O=C([C@@H]1CC(O)CN1[*:1])[*:2]; aIle = CC[C@@H](C)[C@H](N)C(=O)O; Thr(3ξ) = CC(O)[C@H](N)C(=O)O; ξIva = CCC(C)(N)C(=O)O; Aib = CC(C)(N)C(=O)O

What was measured:
CRL-7250 = normal cell line; assay: Cytotoxic Profiling of Annotated Libraries Using Quantitative High-Throughput Screening (AID 1296008); settings: Five cell lines viability, CellTiter-Glo ATP luminescence, 48-72 h; max response: hits give low values; further: nearly all actives have a fitted effect of over 60% in size; on max response: on the % scale 0 is the no-effect control and ±100 the full control effect
Outline: (§1)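 Cytotoxicity was measured as CellTiter-Glo ATP luminescence, read after 10 min at room temperature. Compound treatment of the cells lasted 48 or 72 hr at 37 degrees Celsius in a qHTS format.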

HEK293 = assay: as above; settings: Five cell lines viability, CellTiter-Glo ATP luminescence, 48-72 h; max response: hits give low values
Outline: as §1

HaCat [1] = assay: as above; settings: Five cell lines viability, CellTiter-Glo ATP luminescence, 48-72 h; max response: hits give low values
Outline: as §1

KB-3-1 = assay: as above; settings: Five cell lines viability, CellTiter-Glo ATP luminescence, 48-72 h; max response: hits give low values
Outline: as §1

NIH3T3 = assay: as above; settings: Five cell lines viability, CellTiter-Glo ATP luminescence, 48-72 h; max response: hits give low values
Outline: as §1

HACAT [2] = assay: qHTS assay to identify novel small-molecules to repurpose for Merkel cell carcinoma treatment (AID 1296009); settings: MCC and control cell lines, CellTiter-Glo viability, 72 h; at 44.8 µM (top of the series) unless noted; further: nearly all actives have a fitted effect of over 60% in size
Outline: (§2)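 After compound transfer in DMSO, plates were kept 72 hr at 37 degree celsius. Luminescent ATP signal from CellTiter-Glo served as viability measure, normalized against DMSO and no-cell controls.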

C33A = assay: Primary qHTS to identify gynecologic anti-cancer compounds using libraries of approved drugs and bioactive compounds (AID 1345084); settings: Gynecologic cancer cell panel viability, ATPlite luminescence, 48 h; series mostly up to 57.5 µM; further: on the % scale 0 is the no-effect control and ±100 the full control effect; nearly all actives have a fitted effect of over 55% in size
Outline: (§3)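 Five-concentration response, 48 h; readout is ATP-driven luciferase luminescence.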

CAOV3 = assay: as above; settings: Gynecologic cancer cell panel viability, ATPlite luminescence, 48 h; series mostly up to 57.5 µM
Outline: as §3

CASKI = assay: as above; settings: Gynecologic cancer cell panel viability, ATPlite luminescence, 48 h; series mostly up to 57.5 µM
Outline: as §3

Es-2 = assay: as above; settings: Gynecologic cancer cell panel viability, ATPlite luminescence, 48 h; series mostly up to 57.5 µM
Outline: as §3

HeLa = assay: as above; settings: Gynecologic cancer cell panel viability, ATPlite luminescence, 48 h; series mostly up to 57.5 µM
Outline: as §3

JEG-3 = assay: as above; settings: Gynecologic cancer cell panel viability, ATPlite luminescence, 48 h; series mostly up to 57.5 µM
Outline: as §3

OV90 = assay: as above; settings: Gynecologic cancer cell panel viability, ATPlite luminescence, 48 h; series mostly up to 57.5 µM
Outline: as §3

Hek293T [3] = assay: as above; settings: Gynecologic cancer cell panel viability, ATPlite luminescence, 48 h, control line for the selectivity index; series mostly up to 57.5 µM
Outline: as §3

HEK293T [4] = assay: qHTS assay to identify novel small-molecules to repurpose for Merkel cell carcinoma treatment (AID 1296009); settings: MCC and control cell lines, CellTiter-Glo viability, 72 h; at 44.8 µM (top of the series) unless noted; further: nearly all actives have a fitted effect of over 60% in size
Outline: as §2

COC(=O)C1=COC(O[C@@H]2O[C@H](COC(=O)/C=C/c3ccc(O)cc3)[C@@H](O)[C@H](O)[C@H]2O)C2C(CO)=CCC12 (some centres not stated)
inactive: outcome (CRL-7250) | max response (HEK293) -1.21% | outcome (HaCat [1]) | outcome (KB-3-1) | max response (NIH3T3) 2.77% | outcome (HACAT [2]) inactive [at 17.4 µM] | Potency (C33A) | Potency (CAOV3) | outcome (CASKI) | Potency (Es-2) | Potency (HeLa) | Potency (JEG-3) | Potency (OV90)

CC[C@@H](C)[C@H](NC(=O)C(C)(C)NC(=O)[C@H](CCC(N)=O)NC(=O)C(C)(CC)NC(=O)[C@H](Cc1c[nH]c2ccccc12)NC(C)=O)C(=O)N[C@H](C(=O)NC(C)(C)C(=O)N[C@@H](CC(C)C)C(=O)NC(C)(C)C(=O)N1CCC[C@H]1C(=O)N[C@@H](CCC(N)=O)C(=O)NC(C)(C)C(=O)N1CC(O)C[C@H]1C(=O)NC(C)(CC)C(=O)C1CC[C@@H](C(=O)N[C@@H](Cc2ccccc2)C(=O)NCC(=O)O)N1)C(C)O (some centres not stated) (Ac-W[ξIva]Q[Aib][aIle][Thr(3ξ)][Aib]L[Aib]PQ[Aib][X8]-X9)
inactive: max response (CRL-7250) -9.43% | max response (HEK293) -13.1% | outcome (HaCat [1]) inactive; activator | max response (KB-3-1) -1.3% | max response (NIH3T3) -1.9% | outcome (HACAT [2]) inactive; activator [at 4.96 µM] | activity change, negative = cytotoxicity (C33A) -11% [at 6.55 µM] | activity change, negative = cytotoxicity (CAOV3) -26.3% [at 6.55 µM] | activity change, negative = cytotoxicity (Es-2) 1.15% [at 6.55 µM] | activity change, negative = cytotoxicity (HeLa) -27.1% [at 6.55 µM] | activity change, negative = cytotoxicity (Hek293T [3]) -15.3% [at 6.55 µM] | activity change, negative = cytotoxicity (OV90) -20.1% [at 6.55 µM]

Cc1cccc(NC(=O)CN2CCC(c3ccccn3)CC2)c1
inactive: outcome (CRL-7250) | max response (HEK293) -3.86% | outcome (HaCat [1]) | max response (KB-3-1) -2.52% | max response (NIH3T3) 4.5% | outcome (HACAT [2]) | Potency (C33A) | outcome (CASKI) | Potency (Es-2) | Potency (HeLa) | Potency (Hek293T [3]) | Potency (JEG-3) | Potency (OV90)

C[C@@H]1O[C@@H](O[C@H]2[C@H](OC(=O)[C@]34CCC(C)(C)C[C@H]3C3=CCC5[C@@]6(C)CC[C@H](O[C@@H]7O[C@H](CO[C@@H]8OC[C@H](O)[C@H](O)[C@H]8O[C@@H]8OC[C@@H](O)[C@H](O)[C@H]8O)[C@@H](O)[C@H](O)[C@H]7O)C(C)(C)C6CC[C@@]5(C)[C@]3(C)C[C@H]4O)O[C@H](CO)[C@@H](O)[C@@H]2O)[C@H](O[C@@H]2O[C@H](CO)[C@@H](O)[C@H](O)[C@H]2O)[C@H](O)[C@H]1O[C@@H]1OC[C@@H](O)[C@H](O[C@@H]2OC[C@@H](O)[C@H](O)[C@H]2O)[C@H]1O (some centres not stated)
inactive: max response (CRL-7250) 0.998% | max response (HEK293) 5% | outcome (HaCat [1]) | max response (KB-3-1) -0.626% | max response (NIH3T3) -3.82% | outcome (HACAT [2]) inactive [at 4.96 µM] | activity change, negative = cytotoxicity (C33A) 6.83% [at 6.55 µM] | activity change, negative = cytotoxicity (CASKI) -2.72% [at 6.55 µM] | activity change, negative = cytotoxicity (Es-2) -1.37% [at 6.55 µM] | activity change, negative = cytotoxicity (HeLa) 0.0394% [at 6.55 µM] | activity change, negative = cytotoxicity (Hek293T [3]) 6.55% [at 6.55 µM] | activity change, negative = cytotoxicity (JEG-3) 9.73% [at 6.55 µM] | activity change, negative = cytotoxicity (OV90) -1.86% [at 6.55 µM]

C[C@@H]1C(=O)O[C@H](C)[C@H]1C[C@@H](O)[C@](C)(O)[C@H]1CC[C@@]2(O)C3=CC(=O)[C@@H]4C[C@@H](O)[C@@H](O)C[C@]4(C)C3CC[C@]12C (some centres not stated)
inactive: max response (CRL-7250) -1.86% | outcome (HEK293) | max response (HaCat [1]) -25% | max response (KB-3-1) 8.3% | max response (NIH3T3) 1.28% | outcome (HEK293T [4]) inactive [at 17.4 µM] | Potency (C33A) | Potency (CAOV3) | outcome (CASKI) | Potency (Es-2) | Potency (HeLa) | Potency (Hek293T [3]) | Potency (JEG-3) | Potency (OV90)

CC(=O)O[C@@H]1C=C2[C@H](CC[C@@]3(C)[C@@]2(O)CC[C@H]2Cc4c([nH]c5ccccc45)[C@@]23C)O[C@@H]1C(C)(C)O
inactive: max response (CRL-7250) -3.54% | max response (HEK293) -5.86% | outcome (HaCat [1]) | max response (KB-3-1) 6.54% | max response (NIH3T3) 3.65% | outcome (HACAT [2]) inactive [at 17.4 µM] | Potency (C33A) | outcome (CASKI) | Potency (Es-2) | Potency (HeLa) | Potency (Hek293T [3]) | Potency (JEG-3) | Potency (OV90)

C[C@@H]1C(=O)O[C@H]2[C@H]1CC[C@@]1(C)C(=O)C=C[C@@](C)(O)[C@H]21
inactive: max response (CRL-7250) -5.99% | outcome (HEK293) | max response (HaCat [1]) -2.04% | max response (KB-3-1) 1.69% | max response (NIH3T3) 4.77% | outcome (HEK293T [4]) | Potency (C33A) | Potency (CAOV3) | outcome (CASKI) | Potency (Es-2) | Potency (HeLa) | Potency (Hek293T [3]) | Potency (JEG-3) | Potency (OV90)
